{"source": "PubChem BioAssay AID743484", "about": "(Broad Institute, 2014)", "note": "Measured potencies and affinities stand elsewhere. Active and inactive are the calls of the source.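 How the source made its calls: active means cell-killing compounds whose fitted half-effect concentration is at most twice their highest valid dose; inconclusive means flat curve with 30 to 70% signal loss, or poor fit; inactive means the rest.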"}
{"experiment": "A549 lung cell viability reduction – CellTiter-Glo luminescence, cherry-pick, cytotoxicity control, dose response (AID 743484)", "details": "CellTiter-Glo ATP luminescence, 72 h; series mostly up to 26 µM"}
{"smiles": "Cc1ccc(C)c(NC(=O)CSc2nc3nc(-c4cccs4)cc(C(F)(F)F)c3c(=O)[nH]2)c1", "outcome": "inactive"}
{"smiles": "Cc1ccc(S(=O)(=O)N2CC[C@H]3[C@H](CO)Nc4ccc(Br)cc4[C@H]32)cc1", "outcome": "inactive"}
{"smiles": "COC(=O)c1c(NC(=O)CCC(=O)O)sc(Cc2ccccc2)c1C", "outcome": "inactive"}
{"smiles": "C[C@@H]1CCCCO[C@H](CN(C)CC2CC2)[C@H](C)CN([C@@H](C)CO)C(=O)c2cc(NC(=O)Nc3cccc4ccccc34)ccc2O1", "outcome": "inactive"}
{"smiles": "Cc1c(C(=O)O)sc2nc(CSc3ncc(C(F)(F)F)cc3Cl)[nH]c(=O)c12", "outcome": "inactive"}
{"smiles": "O=C(O)c1cc([N+](=O)[O-])ccc1NCc1ccccc1", "outcome": "inactive"}
{"smiles": "COc1ccc2[nH]c3c(=O)n(CCCCC(=O)NCCC(C)C)c(=S)[nH]c3c2c1", "outcome": "inactive"}
{"smiles": "COc1ccc(-n2cc(-c3ccccc3)c3c(N4CCOCC4)ncnc32)cc1", "outcome": "inactive"}
{"smiles": "CCn1c(-c2cc(-c3ccc(OC(C)C)cc3)nc3ccccc23)n[nH]c1=S", "outcome": "inactive"}
{"smiles": "Cc1noc(C)c1NC(=O)Nc1ccc2c(c1)C(=O)N([C@H](C)CO)C[C@@H](C)[C@@H](CN(C)C(=O)Nc1ccc3c(c1)OCO3)OCCCC[C@@H](C)O2", "outcome": "inactive"}
{"smiles": "Cc1cc(C)c(OCCNC(=O)c2ccccc2Sc2ccccc2C#N)c(C)c1", "outcome": "inactive"}
{"smiles": "C[C@@H]1CCCCO[C@H](CN(C)C(=O)CCCN(C)C)[C@H](C)CN([C@@H](C)CO)C(=O)c2cc(NC(=O)Nc3cccc4ccccc34)ccc2O1", "outcome": "inactive"}
{"smiles": "COc1ccc(Cn2c(-c3ccc(Cl)cc3)c[n+]3ccccc23)cc1", "outcome": "inactive"}
{"smiles": "COc1ccc(Nc2oc(-c3ccco3)nc2S(=O)(=O)c2ccc(F)cc2)cc1", "outcome": "inactive"}
{"smiles": "CC[C@H]1OC(=O)[C@H](C)[C@@H](O[C@H]2C[C@@](C)(OC)[C@@H](O)[C@H](C)O2)[C@H](C)[C@@H](O[C@@H]2O[C@H](C)C[C@H](N(C)C)[C@H]2O)[C@](C)(O)C[C@@H](C)[C@@H]2N[C@@H](COCCOC)O[C@H]([C@H]2C)[C@]1(C)O", "outcome": "inactive"}
{"smiles": "Cc1[nH]c(=S)sc1Cc1ccc(Cl)c(Cl)c1", "outcome": "inactive"}
{"smiles": "COc1cccc(C(=O)Nc2cc(C)nn2-c2ccccc2)c1OC", "outcome": "inactive"}
{"smiles": "CCOc1ccccc1NC(=O)c1ccc2ccccc2c1", "outcome": "inactive"}
{"smiles": "CCOC(=O)c1c(NC(=O)Cc2cccs2)sc(C)c1C", "outcome": "inactive"}
